# rCAG binder: binds r(CAG) RNA repeats | r(CAG) RNA repeat, TO-PRO-1 dye displacement fluorescence | inhibition, % at 3 µM | hit rate 1.3% among 370,000;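 active = inhibition above the plate cutoff, the mean of all test compounds on that plate plus 3 SD, cut at about 35% in these data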;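 also: 0% = DMSO alone and 100% = 100 µM mitoxantrone as full dye displacement; higher means more dye released from RNA so lower well fluorescence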
# MPTP block: blocks calcium-induced mitochondrial swelling; isolated mouse mitochondria, Ca2+ swelling absorbance, 30 min; inhibition, % at 10 µM; hit rate 1.4% among 360,000; AID 602449;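 active = inhibition of 50% or more, scaled per plate between neutral and stimulator controls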;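 also: 0% = DMSO wells given calcium and 100% = 1 mM EGTA wells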
# Myeloid diff MLP: myeloid differentiation induction; ER-HoxA9 myeloid progenitors, lysozyme-GFP differentiation, flow cytometry; calls only at 10 µM; hit rate 1% among 360,000; AID 624256;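 active = normalized GFP-positive differentiation at or above the plate's own cutoff, the solvent-only control mean plus 3 SD; inconclusive = no clear call, values can overlap the other calls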;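 also: cells exposed to compound for four days before flow analysis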
# GRIN3A LBD mod: modulators (binders) of human NR3A ligand-binding domain | NR3A LBD differential scanning fluorimetry, Tm shift; 0% = protein alone, 100% = glycine-bound protein | Tm shift relative to glycine control, % at 25 µM | hit rate 2.5% among 340,000 | AID 1259313;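 active = melting temperature shift of at least 10% of the positive control shift, at one fixed dose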
# FAS TE block: FAS thioesterase (human) inhibition. recombinant FAS-TE, OMFH fluorogenic substrate, fluorescence endpoint. hit rate 0.67% among 360,000. inhibition, % at 15 µM. P49327. AID 602261;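 active = compounds whose normalised, plate-corrected inhibition of enzyme fluorescence in the single-dose primary screen is 50% or more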;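 also: 0% = DMSO with enzyme and 100% = substrate without enzyme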
# FAS-TE inh conf: FAS thioesterase (human) inhibition, confirmation; shares compounds with FAS TE block; recombinant FAS-TE, OMFH fluorogenic substrate, fluorescence; inhibition, % at 15 µM; hit rate 45% among 2,300;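 active = compounds inhibiting the enzyme by at least 50% at 15 µM in any one of the replicates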;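 also: 0% = enzyme with DMSO only and 100% = wells lacking enzyme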
# An asterisk follows results filed as active; i = inactive; ? = inconclusive; . = no result shown. In the library only some 5.7% were active in any assay of this set; here they are far more common.
SMILES,rCAG binder,MPTP block,Myeloid diff MLP,GRIN3A LBD mod,FAS TE block,FAS-TE inh conf
CC(C)(C)c1ccc(C(=O)N2CCC2(C)C(=O)Nc2cccc(C#N)c2)cc1 (stereo not drawn),1,3,i,.,65*,66*
CC(C)C(=O)Nc1nc(-c2ccc(S(=O)(=O)N3CCOCC3)cc2)cs1,0,0,i,0,85*,86*
CN(Cc1cccs1)C(=O)Cn1cnc2cc([N+](=O)[O-])ccc2c1=O,4,1,i,1,53*,55*
O=S(=O)(Nc1ccc(-c2csc(-c3ccccc3)n2)cc1)c1ccc(F)cc1,29,7,i,22*,58*,1
Cn1c(NCc2ccc3occc3c2)nc2cc(-c3cccc(C(F)(F)F)c3)sc2c1=O,2,2,i,.,18,.
COc1cc(-c2c(-c3cc(OC)c(OC)c(OC)c3)noc2C)ccc1F,-6,.,.,0,.,.
CN(C)N1C(N)=C(C#N)C(c2cccc3ccccc23)C2=C1CC(c1ccccc1)CC2=O (stereo not drawn),6,-4,i,-5,65*,33
CCCCc1ccc(/C(C)=N/Nc2cc(N3CCOCC3)nc(C)n2)cc1,-2,1,i,4,73*,20
NC(=O)[C@@H]1CC2(CC(c3cccc(NC(=O)CC(c4ccccc4)c4ccccc4)c3)=NO2)CN1C(=O)COc1ccc(Cl)cc1 (stereo partly drawn),15,-1,i,9,60*,17
CCN(CC)S(=O)(=O)c1nnc(NC(=O)c2ccco2)s1,7,0,i,4,-3,.
Cc1ccc(S(=O)(=O)N(C)C)cc1-n1c(SCC(=O)Nc2ccc(F)cc2)nc2ccccc2c1=O,14,4,i,-3,54*,17
c1cncc(-c2csc(-c3cccnc3)n2)c1,13,-1,i,-2,-9,.
COc1ccc(CNS(=O)(=O)CC2NCc3ccc(C)cc32)cc1 (stereo not drawn),9,.,.,.,.,.
COc1ccc(-c2ccc3c(c2)S(=O)(=O)c2cccc(C(=O)N4CCN(c5c(Cl)cncc5Cl)CC4)c2C3=O)cc1OC,18,0,i,-2,68*,-2
Cc1ccc(NC2CCCN(C(=O)CCc3ccncc3)C2)cc1C (stereo not drawn),-8,0,i,0,-6,.
O=C(COc1ccc(CO)cc1Cl)Nc1ccc(F)cc1,-4,2,i,1,-8,.
CCc1ccc(OCc2nnc(SCC(=O)Nc3cccc(C(=O)N4CCOCC4)c3)o2)cc1,-5,2,i,2,-4,.
COc1cccc(NC(=O)CN2C(=O)COc3ccc(S(=O)(=O)N4CCC(C)CC4)cc32)c1,2,0,i,-8,61*,66*
CC(C)(C)OC(=O)NCCc1nnc(S(=O)(=O)Cc2ccc(Cl)cc2Cl)o1,-3,-1,i,0,64*,67*
CN1c2ccccc2C(C)(C)C12CC(c1cccc(S(=O)(=O)N3CCCC3)c1)=NO2 (stereo not drawn),-1,1,i,1,74*,15
Cc1nnc(Sc2cc(NCCCO)c([N+](=O)[O-])c3nonc23)s1,-1,6,i,-4,63*,69*
CN(C)CCCNC(=O)CC1C[C@H](C(=O)N2CCOCC2)[C@@]2(CCC3CCCC3)c3[nH]c4ccccc4c3CCN2C1=O (stereo partly drawn),9,-2,i,0,78*,86*
CCOC(=O)[C@@]12CCC3=C1N(CCC3)C(=O)[C@H](CC(=O)NCc1ccc(OC)c(OC)c1)C2,2,.,.,.,.,.
Cc1sc2nc(COC(=O)c3ccc(N4CCCC(C)C4)c([N+](=O)[O-])c3)[nH]c(=O)c2c1C (stereo not drawn),9,2,i,-4,16,.
COc1ccc([C@@H]2[C@@H]3C(=O)N(C(C)(C)C)C(=O)[C@@H]3[C@]3(Cc4ccc(Cl)cc4)C(=O)N(c4cccc(Br)c4)C(=O)N23)cc1,4,1,i,2,95*,22
CC(CNC(=O)[C@@H](Cc1ccccc1)NC(=O)[C@H]1O[C@@H](n2cnc3c(=O)[nH]c(N)nc32)[C@H](O)[C@@H]1O)c1ccccc1 (stereo partly drawn),8,.,.,.,.,.
CCOC(=O)[C@]12CCCC=C1N(CCCOC)C(=O)[C@@H]2CC(=O)NCc1cccc2ccccc12,-1,.,.,.,.,.
CCOC1=C2CN(S(=O)(=O)c3ccc(C)cc3)[C@H](c3cccs3)C[C@H]2n2c(=O)n(-c3ccccc3)c(=O)n2C1,12,-1,i,.,49,.

# Source: PubChem BioAssay
